Results reported in PubChem BioAssay (Tox21).
Inconclusive results are not listed. Active and inactive are the calls of the source. Unless noted, the call rests on the fitted dose curve.

Experiment: qHTS assay to identify small molecule agonists of the NFkB signaling pathway (AID 1159509; active means well fitted curve in the direction sought with a large enough effect in the signal ratio in the repeat runs, not every such curve was filed as active; the % refers to the signal ratio)
Settings: NFkB-bla ME-180 cells, beta-lactamase FRET ratio, 5 h; series mostly up to 61 µM
Summary of the method: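 NFkB-bla ME-180 cells with a beta-lactamase reporter under an NF-kB response element were plated overnight, treated with compounds in DMSO for 5 hr at 37 C, then loaded with FRET substrate for 1.5 hr at room temperature.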

Q: Which outcome does the source give for `NCCN1CCNCC1` here?
A: inactive

Q: With `CCCCCCCC=O` as the molecule, how does the outcome read?
A: inactive

Q: With `O=c1[nH]cnc2[nH]ncc12` as the molecule, how does the outcome read?
A: inactive

Q: Which outcome does the source give for `c1ccc2c(c1)Cc1ccccc1-2` here?
A: inactive

Q: For `CC1(C)CC(N)CC(C)(CN)C1` (centres undefined), which outcome is on record?
A: inactive

Q: For `CCCCCCO`, which outcome is on record?
A: inactive

Q: With `O=C(O)Cn1c(=O)n(Cc2ccc(Br)cc2F)c(=O)c2ccc(Cl)cc21` as the molecule, how does the outcome read?
A: inactive

Q: Which outcome does the source give for `OCc1ccccc1` here?
A: inactive

Q: With `Cc1ccc(C(C)C)c(O)c1` as the molecule, how does the outcome read?
A: inactive

Q: Which outcome does the source give for `C=CC(=O)OCCC(=O)O` here?
A: inactive

Q: Which outcome does the source give for `C=CC(C)CCCC(C)(C)O` (centres undefined) here?
A: inactive

Q: With `COCCOC(=O)c1ccccc1C(=O)OCCOC` as the molecule, how does the outcome read?
A: inactive

Q: For `CCCCOC(=O)c1ccc(N)cc1`, which outcome is on record?
A: inactive

Q: With `CC(CCO)CC(C)(C)C` (centres undefined) as the molecule, how does the outcome read?
A: inactive

Q: Which outcome does the source give for `C=CCCCCCCCCC(=O)O` here?
A: inactive

Q: Which outcome does the source give for `C=C(C)[C@H]1CC=C(C)C(=O)C1` here?
A: inactive

Q: For `CCc1ccccc1CC`, which outcome is on record?
A: inactive

Q: With `CCOCCOCCOCCO` as the molecule, how does the outcome read?
A: inactive

Q: For `O=C(O)c1ccc(S(=O)(=O)N(Cl)Cl)cc1`, which outcome is on record?
A: inactive

Q: With `Clc1ccccn1` as the molecule, how does the outcome read?
A: inactive

Q: With `COCCCN` as the molecule, how does the outcome read?
A: inactive

Q: Which outcome does the source give for `CN/C(=C\[N+](=O)[O-])NCCSCc1csc(CN(C)C)n1` here?
A: inactive

Q: For `Brc1ccc(Br)c(Br)c1`, which outcome is on record?
A: inactive

Q: For `CC1(C)NC(=O)NC1=O`, which outcome is on record?
A: inactive

Q: Which outcome does the source give for `CCO[Si](CCC#N)(OCC)OCC` here?
A: inactive

Q: With `Cc1ccc([N+](=O)[O-])cc1S(=O)(=O)O` as the molecule, how does the outcome read?
A: inactive

Q: Which outcome does the source give for `O=C(O)c1ccccc1C(=O)O` here?
A: inactive

Q: Which outcome does the source give for `CC1(C)OC[C@@H]2O[C@@]3(C(=O)O)OC(C)(C)O[C@H]3[C@@H]2O1` here?
A: inactive

Q: With `CNC(=S)N(C)C` as the molecule, how does the outcome read?
A: inactive

Q: Which outcome does the source give for `O=C1CCCC1` here?
A: inactive

Q: For `CC(O)CC(C)(C)O` (centres undefined), which outcome is on record?
A: inactive

Q: With `COC(=O)CCCC(=O)OC` as the molecule, how does the outcome read?
A: inactive

Q: For `C=CCc1ccc(OC)c(OC)c1`, which outcome is on record?
A: inactive

Q: With `Cc1ccc(S(=O)(=O)N=C=O)cc1` as the molecule, how does the outcome read?
A: inactive

Q: For `O=S(=O)(O)c1ccccc1`, which outcome is on record?
A: inactive

Q: With `CN1C(=O)CC[C@H]1c1cccnc1` as the molecule, how does the outcome read?
A: inactive

Q: For `CCNC(=S)NCC`, which outcome is on record?
A: inactive

Q: For `C=CC[N+](C)(C)CC=C`, which outcome is on record?
A: inactive

Experiment: qHTS assay to identify small molecule agonists of the NFkB signaling pathway - cell viability counter screen (AID 1159515); further: nearly all actives have a fitted effect of over 55% in size
Settings: NFkB-bla ME-180 viability, CellTiter-Glo luminescence, 5 h; series mostly up to 61 µM
Summary of the method: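 Luminescence from CellTiter-Glo (30 min, room temperature) gives viability, measured in the same wells as the beta-lactamase reporter read. Cells were NFkB-bla ME-180, 2,000 per well, treated 5 hr with compounds.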

Q: With `NCCN1CCNCC1` as the molecule, how does the outcome read?
A: inactive

Q: Which outcome does the source give for `CCCCCCCC=O` here?
A: inactive

Q: For `O=c1[nH]cnc2[nH]ncc12`, which outcome is on record?
A: inactive

Q: For `c1ccc2c(c1)Cc1ccccc1-2`, which outcome is on record?
A: inactive

Q: For `CC1(C)CC(N)CC(C)(CN)C1` (centres undefined), which outcome is on record?
A: inactive

Q: For `CCCCCCO`, which outcome is on record?
A: inactive

Q: For `O=C(O)Cn1c(=O)n(Cc2ccc(Br)cc2F)c(=O)c2ccc(Cl)cc21`, which outcome is on record?
A: inactive

Q: With `OCc1ccccc1` as the molecule, how does the outcome read?
A: inactive

Q: Which outcome does the source give for `Cc1ccc(C(C)C)c(O)c1` here?
A: inactive

Q: With `C=CC(=O)OCCC(=O)O` as the molecule, how does the outcome read?
A: inactive

Q: With `C=CC(C)CCCC(C)(C)O` (centres undefined) as the molecule, how does the outcome read?
A: inactive

Q: Which outcome does the source give for `COCCOC(=O)c1ccccc1C(=O)OCCOC` here?
A: inactive

Q: With `CCCCOC(=O)c1ccc(N)cc1` as the molecule, how does the outcome read?
A: inactive

Q: With `CC(CCO)CC(C)(C)C` (centres undefined) as the molecule, how does the outcome read?
A: inactive

Q: With `C=CCCCCCCCCC(=O)O` as the molecule, how does the outcome read?
A: inactive

Q: Which outcome does the source give for `C=C(C)[C@H]1CC=C(C)C(=O)C1` here?
A: inactive

Q: With `CCc1ccccc1CC` as the molecule, how does the outcome read?
A: inactive

Q: With `CCOCCOCCOCCO` as the molecule, how does the outcome read?
A: inactive

Q: Which outcome does the source give for `O=C(O)c1ccc(S(=O)(=O)N(Cl)Cl)cc1` here?
A: inactive

Q: Which outcome does the source give for `COCCCN` here?
A: inactive

Q: For `CN/C(=C\[N+](=O)[O-])NCCSCc1csc(CN(C)C)n1`, which outcome is on record?
A: inactive

Q: Which outcome does the source give for `Brc1ccc(Br)c(Br)c1` here?
A: inactive

Q: With `CC1(C)NC(=O)NC1=O` as the molecule, how does the outcome read?
A: inactive

Q: Which outcome does the source give for `CCO[Si](CCC#N)(OCC)OCC` here?
A: inactive

Q: For `Cc1ccc([N+](=O)[O-])cc1S(=O)(=O)O`, which outcome is on record?
A: inactive

Q: Which outcome does the source give for `O=C(O)c1ccccc1C(=O)O` here?
A: inactive

Q: With `CC1(C)OC[C@@H]2O[C@@]3(C(=O)O)OC(C)(C)O[C@H]3[C@@H]2O1` as the molecule, how does the outcome read?
A: inactive

Q: With `CNC(=S)N(C)C` as the molecule, how does the outcome read?
A: inactive

Q: With `O=C1CCCC1` as the molecule, how does the outcome read?
A: inactive

Q: With `CC(O)CC(C)(C)O` (centres undefined) as the molecule, how does the outcome read?
A: inactive

Q: For `C=CCc1ccc(OC)c(OC)c1`, which outcome is on record?
A: inactive

Q: Which outcome does the source give for `Cc1ccc(S(=O)(=O)N=C=O)cc1` here?
A: inactive

Q: For `O=S(=O)(O)c1ccccc1`, which outcome is on record?
A: inactive

Q: With `CN1C(=O)CC[C@H]1c1cccnc1` as the molecule, how does the outcome read?
A: inactive

Q: With `CCNC(=S)NCC` as the molecule, how does the outcome read?
A: inactive

Q: With `C=CC[N+](C)(C)CC=C` as the molecule, how does the outcome read?
A: inactive
